The list is not random: actives were taken first. Their share in the collection is about 12%.
Sfp inh: qHTS Assay for Inhibitors of Bacillus subtilis Sfp phosphopantetheinyl transferase (PPTase); 4'-phosphopantetheinyl transferase ffp (Bacillus subtilis), Q9F4F7; Biochemical Sfp PPTase activity, qHTS; Potency, µM, for inactives: largest response in the series, negative = inhibition, hits mostly inhibitors; hit rate 3.5% among 310,000;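 note: the enzyme is Sfp with the accession as filed and its product quenches rhodamine fluorescence; 0% = enzyme reaction without inhibitor and -100% = no enzyme wells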
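Fluorescence-quenching assay with 15 nM Sfp, 5 uM rhodamine-CoA and 12.5 uM BHQ-2-labelled ybbR peptide in pH 7.6 Hepes/MgCl2 buffer. Enzyme was pre-incubated with compound for 15 min at room temperature. Rate was taken from the 30-min fluorescence change (525/598 nm).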
BAZ2B inh: qHTS Assay for Inhibitors of BAZ2B. Bromodomain adjacent to zinc finger domain protein 2B (Homo sapiens), Q9UIF8. AlphaScreen BAZ2B-H3K14Ac peptide displacement. Potency, µM (titrated, usually from 114 µM), for the others: top-dose activity change, negative = inhibition, most hits filed as inhibitors. hit rate 4.4% among 360,000. AID 504333, 2011; note: % is set by controls: 0 for no effect and ±100 for the full control effect; nearly all actives have a fitted effect of over 60% in size
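Complex of BAZ2B and biotin-H3K14Ac (50 nM apiece) forms over 30 min at RT, then faces library compounds up to 110 uM for another 30 min; AlphaScreen beads added, 20 min dark incubation, luminescence read.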
L3MBTL1 inh: qHTS Assay for the Inhibitors of L3MBTL1; AlphaScreen L3MBTL1–H3K9me1 peptide binding; Potency, µM (titrated, usually from 57.1 µM), without a hit: at the highest dose activity, negative = inhibition, usual class: inhibitors; hit rate 0.66% among 230,000; note: % is set by controls: 0 for no effect and ±100 for the full control effect; nearly all actives have a fitted effect of over 60% in size
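Read-out is AlphaScreen signal from streptavidin donor and nickel chelate acceptor beads (10 ug/mL final each) bridging L3MBTL1 (50 nM) and biotinylated K9-monomethylated H3(1-15) peptide (75 nM), after 30 min compound exposure at room temperature.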
JMJD2A Tudor inh: qHTS Assay for Inhibitors of JMJD2A-Tudor Domain. Lysine-specific demethylase 4A (Homo sapiens), O75164. AlphaScreen JMJD2A-Tudor / H3K4me3 peptide binding. Potency, µM (titrated, usually from 114 µM), inactives show at the highest dose activity change, negative = inhibition, actives largely listed as inhibitors. hit rate 4.4% among 390,000. AID 504339, 2011; note: % is set by controls: 0 for no effect and ±100 for the full control effect; nearly all actives have a fitted effect of over 50% in size
G9a inh: qHTS Assay for Inhibitors of Histone Lysine Methyltransferase G9a. Potency, µM (series often up to 102 µM), without a hit: at the highest dose activity, negative = inhibition, actives largely listed as inhibitors. G9a H3K9 monomethylation, AlphaScreen, 2 h. hit rate 8.8% among 350,000. Histone-lysine N-methyltransferase EHMT2 (Homo sapiens), Q96KQ7; note: % is set by controls: 0 for no effect and ±100 for the full control effect; nearly all actives have a fitted effect of over 75% in size
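AlphaScreen detection with an anti-monomethyl H3K9 antibody quantified product after a 2 h room-temperature reaction containing 500 nM biotinylated H3K9 peptide, 20 µM SAM and 20 nM enzyme, which had been preincubated 15 min with compound.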
HP1b chromo inh: HTS for Inhibitors of HP1-beta Chromodomain Interactions with Methylated Histone Tails; Chromobox protein homolog 1 (Homo sapiens), P83916; hit rate 0.56% among 390,000; Potency, µM (highest dose often 114 µM), for the others: at the highest dose activity change, negative = inhibition, actives largely listed as inhibitors; AID 540317, 2011; AlphaScreen HP1-beta / biotin-H3K9me3 peptide binding; note: nearly all actives have a fitted effect of over 70% in size
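Compound inhibition of the preformed complex between 50 nM HP1-beta and 50 nM biotinylated H3K9me3 peptide was read by AlphaScreen. Buffer was PBS pH 7.4 with 0.01% Tween-20. Incubations ran 30 min at room temperature, with 10 ug/mL donor/acceptor beads.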
The depositor's hits bear a star; u = inconclusive; x = no result given; [ ] = dose if it differs, or a comment. Calls come from the whole dose curve; as a rule, active = well fitted curve in the direction sought with a large enough effect; inconclusive = small, poorly fitted or top-dose-only effect, or another doubt; inactive = no such curve, though single readings can be large; an effect the other way counts as inactive or inconclusive. Potency is the fitted concentration of half-maximal effect.

SMILES	Sfp inh	BAZ2B inh	L3MBTL1 inh	JMJD2A Tudor inh	G9a inh	HP1b chromo inh
Cc1cc(C(=O)COC(=O)c2cccn2C)c(C)n1Cc1ccco1	-17.6%	44.7µM*	-57.2%	50.1µM*	17.8µM*	u
COC(=O)c1cc(C(=O)c2cc(F)ccc2O)cn2c(=O)c3c(C)c(C)sc3nc12	-11.0%	-28.6%	2.0%	39.8µM*	u	-19.1%
CCOC(=O)c1c(NC(=O)/C=C/c2ccc(C)o2)sc(C)c1C	35.5µM*	-2.0%	-0.6%	-12.2%	8.91µM*	u
CC(C)(C)c1nc2ccc([N+](=O)[O-])cc2[nH]1	1.5%	u	u	-7.4%	-17.4%	50.2%
Fc1ccc(-c2cc(-c3nc(-c4cccc(Cl)c4)no3)[nH]n2)cc1	x	1.6%	x	-17.2%	9.6%[59 µM]	-0.6%
O=C(CSc1nnc(-c2ccco2)n1CC1CCCO1)c1ccc(F)cc1 (configuration not stated)	50.1µM*	-23.4%	5.4%	3.16µM*	44.7µM*	u
O=[N+]([O-])c1cc(Cl)cc(/C=N\Nc2ccccn2)c1O	11.4%	4.47µM*	2.9%	10µM*	u	10µM*
CC1CSc2ccccc2NC1=S (configuration not stated)	-10.8%	-5.3%	-4.7%	-27.8%	u	-23.6%
CCC(=O)Oc1ccc(-c2cnc3ccccc3n2)cc1	-18.1%	17.8%	11.3%	4.9%	-47.9%[59 µM]	21.0%
C=CC(=O)N1C/C(=C/c2ccc(F)cc2)C(=O)/C(=C\c2ccc(F)cc2)C1	x	x	x	17.8µM*	x	u
COC(=O)c1ccc(Sc2ccccc2NS(=O)(=O)c2ccc(OC)cc2)nc1	6.6%	6.4%	12.3%	-16.1%	35.1%[59 µM]	35.7%
CC(=O)C1=C(O)C(=O)N(Cc2cccnc2)C1c1ccc(O)cc1 (configuration not stated)	10.7%	79.4µM*	1.7%	-19.5%[11.4 µM]	50.1µM*	6.3%
CCCOC(=O)c1c(NC(=O)C2CCCO2)sc(C(=O)OC)c1C (configuration not stated)	6.31µM*	-5.9%	-0.1%	u	3.55µM*	u
N#Cc1nc(-c2ccc(COc3ccccc3)o2)oc1N1CCCCC1	x	5.01µM*	x	u	4.47µM*	u
C/C=C(\C)C(=O)C[Si](C)(C)c1ccccc1	-13.6%	x	x	x	x	x
C=CCNC(=S)NNC(=O)C(CCCC)CC(C)(C)O (configuration not stated)	17.8µM*	u	-6.2%	-5.0%	u	47.6%
CCOc1ccc2nc(NC(=O)C(CCSC)NS(=O)(=O)c3cccs3)sc2c1 (configuration not stated)	-4.3%	u	x	56.2µM*	u	44.9%
O=C(/C=C/c1cccs1)NCc1cccs1	x	x	x	-9.6%	x	23.6%
Cc1cc(N2CCN(C)CC2)ccc1NC(=O)c1c2c(nc3ccccc13)CCN(Cc1ccccc1)C2	5.3%	u	x	u	35.5µM*	-13.5%
CC(=O)N1CCC2(CCN(Cc3nccs3)CC2)CC1	27.2%	x	x	x	-2.4%[12.7 µM]	x
O=P(O)(O)OC[C@H]1O[C@](O)(COP(=O)(O)O)[C@@H](O)[C@@H]1O	29.0%	x	x	x	2.1%[12.7 µM]	x
N#C/C(=C\c1ccc(-c2ccc(Br)cc2)o1)C(=O)Nc1ccccc1O	x	-0.9%	x	-17.3%	-23.6%[59 µM]	9.6%
O=C(Nc1ccccc1C(F)(F)F)c1ccc(F)c(S(=O)(=O)N2CCc3ccccc3C2)c1	x	-1.7%	x	-25.7%	2.0%[59 µM]	11.5%
Oc1ccccc1-c1csc(-c2ccccc2)n1	-15.1%	76.3%	x	114.8%	113.9%	162.0%
O=C1c2ccccc2C(=O)N1c1ccc2ccccc2n1	x	x	x	-12.2%	x	x
SMILES	Sfp inh	BAZ2B inh	L3MBTL1 inh	JMJD2A Tudor inh	G9a inh	HP1b chromo inh
Cc1cc(C)c(C)c(OCCCOc2cccc3cccnc23)c1	70.8µM*	1.5%	8.9%	-6.9%	-25.0%[59 µM]	24.1%
Cc1ccc(O)c(N=Cc2sc3ccccc3c2Cl)c1	u	u	0.0%	-31.0%	u	-15.1%
COCCNc1nnc(SCC(=O)Nc2cc(-c3ccccc3)nn2-c2ccccc2)s1	2.3%	-37.8%	-3.4%	-35.6%	79.4µM*	15.1%
CCCCCCS(=O)[C@H]1CS(=O)(=O)C[C@@H]1S(=O)CCCCCC (some centres not stated)	-2.3%	-4.2%	-14.9%	-7.5%	8.91µM*	45.1%
Cc1ccc(C)c(SCC(=O)Nc2oc(C)c3c(C)n[nH]c(=O)c23)c1	x	-9.4%	-7.6%	-15.9%	39.8µM*	13.9%
CCN1CCN(c2cc(C)c3cc(NC(=O)/C=C/c4ccc(OCCC(C)C)cc4)ccc3n2)CC1	x	-33.6%	x	u	-41.1%[59 µM]	1.5%
CCCCC(=O)NC(c1cccs1)c1cc(Cl)c2cccnc2c1O (configuration not stated)	2.9%	1.7%	4.9%	-12.3%	u	49.0%
O=C(CCn1cnc2onc(-c3ccc(F)cc3)c2c1=O)N1CCN(c2cccc(Cl)c2)CC1	x	-1.1%[57.1 µM]	x	-16.2%	-25.9%[59 µM]	32.0%
Cc1ccc(-n2cc(CNCCn3nc(C)cc3C)c(-c3ccc(F)cc3)n2)cc1	44.7µM*	-11.6%	-3.6%	-26.6%	4.8%[0.501 µM]	28.8%
COc1ccc(NC(=O)CN2CCN(CC(=O)Nc3ccccc3OC)CC2)c(OC)c1	9.6%	0.3%	x	-6.4%	u	36.8%
O=[N+]([O-])c1cc([N+](=O)[O-])c(Oc2cccc3c2CCCC3)cc1NN1CCCCC1	x	x	x	-34.0%	x	0.4%
Cc1ccc(COC(=O)c2[nH]c3c(c2C)C(=O)CC(c2ccc(N(C)C)cc2)C3)cc1 (configuration not stated)	x	2.2%	x	-5.5%	6.0%[59 µM]	26.1%
NC(=S)Nc1cccc2cn[nH]c12	56.2µM*	2.9%	u	-9.6%	-23.0%	19.6%
COC(=O)C1=C(C)NC(=O)/C1=C\c1cc(C)n(-c2c(C)cccc2C)c1C	-25.8%	31.6µM*	x	31.6µM*	10µM*	u
Cc1ccc(C)c(N2CCN(C(=O)c3cc4ccc5cccnc5c4[nH]3)CC2)c1	x	-23.7%[57.1 µM]	x	u	-49.6%[59 µM]	-11.0%
COc1ccccc1C(=O)NCC(=O)NC(C)c1ccc(-n2ccnc2)cc1 (configuration not stated)	3.3%	-1.9%	x	-20.1%	10µM*	9.8%

Bioassay records (PubChem BioAssay)
